A selection: hits, their analogues and other compounds. The true share with any hit is near 8.7%.
VACV mCherry inh = inhibitors of vaccinia virus infection (mCherry reporter signal); Vaccinia virus mCherry reporter infection, fluorescence; 310,000 compounds, 0.63% hits; AID 720579; Potency, µM (top dose mostly 36.5 µM), inactives show at the top dose activity change, negative = inhibition, hits mostly inhibitors; calls by dose curve; tested in A549 cells; note: nearly all actives have a fitted effect of over 35% in size
Pf growth 96h = inhibits malaria parasite growth, 96 h | AID 504834 | 320,000 compounds, 6.9% hits | P. falciparum luciferase reporter growth, 96 h | Potency, µM (doses to about 28.7 µM), for the others: at the highest dose activity change, negative = inhibition, actives largely listed as inhibitors
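Two parasite generations (96 h, 37 C, 5% CO2) of compound exposure in infected erythrocytes (0.05% parasitemia, 2% hematocrit). Luciferase-reporter P. falciparum; decreased luminescence indicates inhibited growth, aimed at apicoplast-acting delayed death.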
AMA1-RON2 inh = inhibitors of Plasmodium falciparum AMA1-RON2 interaction | AlphaScreen AMA1-biotinylated RON2 peptide binding | Potency, µM (series often up to 58.2 µM), inactives show at the top dose activity change, negative = inhibition, most hits filed as inhibitors | 360,000 compounds, 0.2% hits | AID 720542;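 note: 0% = vehicle wells and -100% = peptide control; nearly all actives have a fitted effect of over 45% in size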
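AMA1 (3D7) with his tag at 25 nM final met compounds first, then biotinylated RON2 peptide at 25 nM; detection used donor plus acceptor beads, 10 µg/mL apiece, read by AlphaScreen after 30 min at room temperature.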
Vaccinia Venus = inhibitors of vaccinia virus (Venus reporter); Potency, µM (highest dose often 36.5 µM), inactives show at the top dose activity change, negative = inhibition, usual class: inhibitors; Vaccinia virus Venus reporter expression, fluorescence; 330,000 compounds, 0.46% hits; calls by dose curve; tested in A549 cells; note: nearly all actives have a fitted effect of over 30% in size
Pf growth 48h = P. falciparum growth inhibition at 48 hours (one generation) | P. falciparum luciferase growth in erythrocytes, 48 h | Potency, µM (highest dose often 28.7 µM), for the others: at the highest dose activity change, negative = inhibition, usual class: inhibitors | 310,000 compounds, 5.9% hits | AID 504832
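Cell-based growth assay: transgenic P. falciparum expressing firefly luciferase, cultured in red cells within RPMI 1640 containing 0.5% w/v Albumax, 24 mM bicarbonate and gentamycin. A drop in luciferase activity indicates inhibition.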
Active calls of the source: *; i = inactive; u = inconclusive; x = no result given; ! = a repeat was not active; [ ] = another dose, or the depositor's remark. Unless noted, calls come from the whole dose curve; as a rule, active = well fitted curve in the direction sought with a large enough effect; inconclusive = small, poorly fitted or top-dose-only effect, or another doubt; inactive = no such curve, though single readings can be large; an effect the other way counts as inactive or inconclusive. Unless noted, % is set by controls: 0 for no effect and ±100 for the full control effect; potency is the fitted concentration of half-maximal effect.

SMILES | VACV mCherry inh | Pf growth 96h | AMA1-RON2 inh | Vaccinia Venus | Pf growth 48h
CC(=O)N1c2nc(C(C)C)nn2C2(CCCCC2)[C@@H]2CCCC[C@@H]21 | -13% | x | x | -10% | x
NS(=O)(=O)c1ccc(NC(=O)c2ccc3c(c2)CCN3S(=O)(=O)c2ccccc2)cc1 | -20% | 4% | -8% | -21% | -22%
CSc1nc2nc(C)cc(-c3ccccc3)n2n1 | -18% | x | 11% | u | 13%
O=C(NCCc1ccc(Cl)cc1)c1cnc2sc(N3CCCCC3)nn2c1=O | 8% | x | x | -4% | x
O=C(NCCCN1CCN(c2ccc(F)cc2)CC1)c1cccc(N2CCCC2=O)c1 | x | x | 35% | -25% | 12µM*
CCOC(=O)c1ccc(NC(=O)C2CCCN(S(=O)(=O)c3ccc(F)cc3)C2)cc1 (stereo not drawn) | x | 8.3µM* | 5% | x | x
CC(=O)Nc1ccc(Nc2nc3ccc(C)cc3n3nnnc23)cc1 | -5% | x | x | -4% | x
COc1cc(NC(=O)c2ccc([N+](=O)[O-])o2)ccc1NC(=O)c1ccco1 | x | u | -9% | x | -10%
Cc1ccc(C(=O)NCCCNC(=O)c2ccccc2C)cn1 | 29% | u | 13% | -7% | 9%
Cc1ccc(C(=O)C[n+]2ccccc2C)cc1[N+](=O)[O-] | -28% | u | 7% | -15% | 22%
O=C(Nc1cnc2ccccc2c1)c1cccc(-n2cnnn2)c1 | x | -1%[5.75 µM] | -7% | x | 0.12µM*
O=S(=O)(c1ccccc1)c1nnn2c1nc(NCc1ccccc1)c1cc(Cl)ccc12 | u | x | x | -30% | x
O=C(C1CCCCC1)N1CCCC(c2nc3c(nnn3Cc3ccccc3)c(=O)[nH]2)C1 (stereo not drawn) | -2% | x | -1% | -8% | u
CCC(C)(C)n1nnnc1C(c1ccccc1OC)N1CCN(C(=O)c2ccco2)CC1 (stereo not drawn) | i | 14% | -4% | -18% | 1.9µM*
CCOC(=O)c1cnc2ccccc2c1NCCc1ccc(OC)c(OC)c1 | -17% | 1.7µM* | u | -14% | 12µM*
Cc1ccc(-c2csc(NC(=O)C3CSC4(C)CCC(=O)N34)n2)cc1 (stereo not drawn) | i | -7% | -13% | -2% | 0%
Cc1ccc(-c2n[nH]c(=O)c3ccccc23)cc1S(=O)(=O)NCC1CCCO1 (stereo not drawn) | -3% | u | -3% | -11% | -10%
O=C(NCCCOc1cccc(CN2CCCCC2)c1)c1ccc(Cl)c(Cl)c1 | -10% | 2.3µM* | -23% | -25% | u
O=C(CSc1nc2ccccc2n1Cc1cccc(F)c1)NCc1ccccc1 | -19% | x | x | -11% | x
CCCCCCSc1ccc([C@H]2N[C@@](Cc3ccccc3)(C(=O)OC)[C@H]3C(=O)N(C)C(=O)[C@@H]23)cc1OC | -5% | 2.3µM* | 0% | -23% | 3.3µM*
OC(CNCc1ccc(F)cc1)(c1ccc(F)cc1)c1ccc(F)cc1 | x | 13µM* | 1% | x | u
CC(=O)c1ccc([N+](C)(C)C)cc1 | 6% | x | x | -7% | x
CC1CCN(S(=O)(=O)c2ccc(C(=O)Nc3nnc(-c4ccco4)o3)cc2)CC1 | u | 15µM* | 28% | u | u
O=C(c1ccc2c(c1)N(Cc1cccc(Cl)c1)C(=O)c1ccccc1S2(=O)=O)N1CCN(Cc2ccccc2)CC1 | -17% | x | x | -11% | x
O=C(CCN1C(=O)/C(=C/c2ccccc2)SC1=S)N[C@@H](CO)Cc1ccccc1 | x | 13µM* | -1% | x | 1%
SMILES | VACV mCherry inh | Pf growth 96h | AMA1-RON2 inh | Vaccinia Venus | Pf growth 48h
Cc1ccc(NC(=O)c2sc3nc4c(c(-c5ccco5)c3c2N)CCC4)cc1 | -19% | 2.3µM* | 15% | -19% | u
CCc1ccccc1NC(=O)C(CC)Sc1ncnc2c1sc1ccccc12 (stereo not drawn) | 17% | x | x | -7% | x
Cn1nc(C(=O)Nc2ccc(S(=O)(=O)NCc3ccco3)cc2)c2ccccc2c1=O | -23%[7.34 µM] | 12µM* | -1% | -8%[7.34 µM] | u
Cc1ccc(NC(=O)C[n+]2cc(-c3ccccc3)n3c2CCC3)cc1 | x | 2.1µM* | 1% | x | 10µM*
CCn1cc([N+](=O)[O-])c(C(=O)N2N=C(c3ccc4ccccc4c3)CC2c2ccccc2O)n1 (stereo not drawn) | u | u | u | u | 8.3µM*
COCCC(=O)NC12CC3CC(CC(C3)C1)C2 | 3% | x | -10% | 106% | 3%
Cc1ccccc1NC(=S)N(CCc1c(C)[nH]c2ccc(F)cc12)Cc1cccnc1 | x | u | -1% | x | u
CCOC(=O)C1(CCOc2ccccc2)CCN(Cc2ccc3c(c2)OCCO3)CC1 | -20% | 4% | -5% | -27% | u
Clc1ccc(-c2nn3c(-c4cc(-c5ccccc5)n[nH]4)nnc3s2)cc1 | 21% | x | x | -14% | x
Cc1ccccc1S(=O)(=O)Cc1ccc(C(=O)NCCCN2CCC(C)CC2)o1 | -16% | -2% | -12% | -6% | 14%
CC(=O)Oc1ccc2c3c(c(=O)oc2c1C)CCCC3 | 0% | 0% | 4% | -5% | 3%
CCN(CC)C(=O)CC(c1ccc(OC)cc1)c1c(O)cc(OC)cc1OC (stereo not drawn) | i | -15% | -1% | -10% | u
CCN(CC)CCNC(=O)c1cc2c(=O)n(C)c3cc(Cl)ccc3c2s1 | -4% | x | x | -11% | x
COc1cccc(CNC2CCCc3ccccc32)c1OC (stereo not drawn) | -28% | 2.9µM* | -15% | -1% | -9%
CC1CCN(S(=O)(=O)c2ccc(C(=O)Nc3sc4c(c3C(N)=O)CC(C)(C)NC4(C)C)cc2)CC1 | u | x | x | -29% | x
COC(=O)c1ccc(C2c3c(oc4ccccc4c3=O)C(=O)N2c2nc(C)c(C(=O)OC)s2)cc1 (stereo not drawn) | 1% | x | x | 6% | x
Fc1ccc(CSc2nnc(Cc3sc(-c4ccccc4)nc3-c3ccccc3)o2)cc1 | x | 12µM* | 1% | -8% | x
O=C(Nc1cccnc1)c1ccc(Br)c(S(=O)(=O)N2CCCC2)c1 | -5% | u | -7% | -21% | 13µM*
CN1CCN(C(=O)c2ccc3c(c2)N(Cc2ccc(Cl)cc2)C(=O)c2ccccc2S3=O)CC1 (stereo not drawn) | -10% | -19% | 3% | -12% | 10µM*
CCOCc1cnc(C)nc1NCC(=O)c1c(C)[nH]c2cc(C)ccc12 | -20% | 0.29µM* | 1% | -13% | 0.83µM*
Cc1ccc(S(=O)(=O)Cn2nnnc2C(c2ccccc2)N2CCN(c3ncccn3)CC2)cc1 (stereo not drawn) | x | 73% | -26% | x | 9.3µM*
O=C(CNC(=O)c1ccc(Br)o1)Nc1ccc(N2CCCCCC2)cc1 | -17% | 10µM* | -21% | -13% | 39%
N#Cc1ccc2c(c1)C[C@]1(CCCCN3C(=O)c4ccccc4C3=O)Oc3c(c(=O)oc4ccc(F)cc34)C2O1 | x | u | x | x | 1.9µM*
